Source: PubChem BioAssay AID778 (Sanford-Burnham Center for Chemical Genomics, 2007)
Screen size: about 96,000 compounds; about 20,000 (21%) were called active. Not all results are given here. A number with no mark means an inactive call.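 How the source made its calls: active means CYP2C19 inhibition above a set limit at 5 µM in the primary screen (cut at about 50% in these data); inactive means the rest.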

Molecular target: Cytochrome P450 2C19 (Homo sapiens) (UniProt P33261)
Test: blockers of cytochrome P450 2C19 activity – biochemical, luminescence, ADME assay, primary screen (AID 778);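 further: plate controls were negative control wells for no effect and 2.5 mM tranylcypromine positive control for full effect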
Conditions: CYP2C19 Supersomes, luciferin-H EGE luminescence, 30 min; at 5 µM; active compounds read high

Cytochrome P450 2C19 (Homo sapiens), sequence (P33261 whole entry, looked up): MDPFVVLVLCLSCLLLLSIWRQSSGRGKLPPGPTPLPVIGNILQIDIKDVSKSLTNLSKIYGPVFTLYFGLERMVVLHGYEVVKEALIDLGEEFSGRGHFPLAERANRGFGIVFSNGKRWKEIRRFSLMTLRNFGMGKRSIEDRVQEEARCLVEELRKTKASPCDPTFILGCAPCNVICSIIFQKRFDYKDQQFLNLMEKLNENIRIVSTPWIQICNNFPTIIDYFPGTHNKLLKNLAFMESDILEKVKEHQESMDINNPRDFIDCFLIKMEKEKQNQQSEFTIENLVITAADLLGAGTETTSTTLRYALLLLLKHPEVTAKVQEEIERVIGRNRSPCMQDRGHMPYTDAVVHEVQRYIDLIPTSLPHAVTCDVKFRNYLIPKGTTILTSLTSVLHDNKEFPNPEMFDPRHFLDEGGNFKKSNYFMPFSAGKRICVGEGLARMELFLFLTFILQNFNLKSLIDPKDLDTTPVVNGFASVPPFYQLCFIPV

Structure (SMILES)	inhibition
COc1ccccc1C(=O)Nc1ccc(NC(=O)c2ccco2)c(C)c1	45.5%
CC1CCC(NS(=O)(=O)c2ccc3c(c2)n(C)c(=O)c(=O)n3C)CC1 (configuration not stated)	8.2%
Cc1c(C(=O)NCC2CCCO2)sc2nc(-c3ccccc3)cn12 (configuration not stated)	27.4%
O=C(NCc1ccccn1)c1cnc2sccn2c1=O	-12.6%
Clc1ccccc1SCc1nc2ccccc2[nH]1	83.2% (active)
COc1ccc2c3c(c(=O)oc2c1OCC(=O)C(C)(C)C)CCCC3	15.9%
S=C(NCc1cccs1)Nc1ccc(Cl)cc1	89.7% (active)
CS(=O)(=O)N(Cc1ccc(Cl)cc1)c1ccc(C(=O)NCCSCc2ccco2)cc1	-3.9%
CCN(CC)C(=O)CN(c1cccc(OC)c1)S(=O)(=O)c1ccc(C)cc1	64.9% (active)
CN1CCN(CC(O)COCc2ccc3c(c2)OCO3)CC1 (configuration not stated)	-20.9%
CCOc1ccc(CN(Cc2ccco2)S(=O)(=O)c2ccc(-n3cnnn3)c(OC)c2)cc1	57.7% (active)
NC(=O)COc1ccc2c3c(c(=O)oc2c1)CCCCC3	-3.8%
Cc1nnsc1S(=O)(=O)Cc1ccccc1Cl	56.2% (active)
Cc1oc(CC(C)C)c(CN2CCCC2)c1C(=O)O	-15.6%
COc1cc(=O)[nH]c(=O)n1C(=O)Cc1ccccc1	5.6%
COc1ccc(CC(=O)Nc2ccc(-c3nnc(-c4ccccc4)o3)cc2)cc1	18%
Cc1nn(Cc2ccccc2)c(Cl)c1C(=O)OC1CCOC1=O (configuration not stated)	63.5% (active)
CCOC(=O)Nc1ccc(NC(=O)OCC)cc1	-15.6%
Cc1nc2ccc(C(=O)N3CCSCC3)cc2s1	-5.2%
CCN(CC(=O)NC1CCS(=O)(=O)C1)c1nc(-c2cccnc2)nc2ccccc12 (configuration not stated)	4.6%
CCOc1c2ccc(C(=O)NCc3ccc(OC(F)(F)F)cc3)cc2nn1C	13.9%
O=C(CN1C(=O)NC2(CCCCC2)C1=O)NCCC1=CCCCC1	8.2%
O=C(CNC(=O)c1cc2c(s1)CCC2)Nc1ccccc1Br	7%

Structure (SMILES)	inhibition
Cn1c(=O)cc(SCC(=O)N2CCCC2)c2cc(Cl)ccc21	-7.5%
COC(=O)c1c(-c2cccs2)csc1NC(=O)CSc1ncnc2sc(C)c(C)c12	16.1%
O=C(c1cccs1)N1CCN(C(=O)N2CCOCC2)CC1	2.3%
O=C(COC(=O)c1n[nH]c2ccccc12)NCc1ccccc1	76.4% (active)
CN(C)c1ccc(NC(=S)N(CCc2ccccc2)C2CC(=O)N(c3c(Cl)cccc3Cl)C2=O)cc1 (configuration not stated)	13.4%
CCOCCCN1C(=O)CN(C2CCCCC2)C(=O)C1c1ccc(OCC)c(OC)c1 (configuration not stated)	0.6%
CCCCCN1CC(O)=C(c2nc(-c3ccc(Cl)cc3)cs2)C1=N	7.1%
Cc1ccc2cc(CCNC(=O)c3ccc4c(c3)OCO4)c(=O)[nH]c2c1	4.5%
Cc1ccc(O)c(CNc2nc3ccccc3n2C)c1	39.6%
CC(N=Cc1nc(-c2ccccc2)oc1O)c1ccccc1 (configuration not stated)	71.8% (active)
O=C(NCCN1CCOCC1)c1c(F)c(F)c(F)c(F)c1F	-10.6%
Cc1ccc(-n2ncc3c(=O)n(-c4ccc(C)c(C)c4)c(-c4ccco4)nc32)cc1	30.9%
CCOc1cccc(NC(=O)CC#N)c1	-5.8%
CN(C)/C=C/C(=O)c1ccccc1F	-7%
CCC(=O)NC(=Nc1nc2ccccc2s1)NC(=O)CC	-0.9%
FC(F)Oc1ccccc1C1CC(c2ccc(Br)s2)Nc2ncnn21 (configuration not stated)	98.5% (active)
COc1cc(C(=O)N(Cc2ccc(N(C)C)cc2)C2CCS(=O)(=O)C2)cc(OC)c1OC (configuration not stated)	19%
CCC/C(O)=C1\C(=O)CC(C)(C)CC1=Nc1ccccc1OC	45.5%
CCn1c(=O)c(=O)n(CC)c2cc(S(=O)(=O)N3CCc4ccccc43)ccc21	91.3% (active)
COCCn1c(CN(Cc2ccccc2)Cc2ccccc2)nc2c1c(=O)n(C)c(=O)n2C	76.4% (active)
COc1ccc(CC(=O)Nc2sc(Cc3ccccc3)c(C)c2C(N)=O)cc1	1%
COc1ccc(Cn2c(C)c(C)c(C#N)c2NC(=O)Nc2ccc(F)cc2)cc1	4.4%
Cc1nnc(NC(=O)CSc2nc(C3CCCCC3)nc3ccccc23)s1	-1.4%

Structure (SMILES)	inhibition
Cc1cc2c(=O)n(C)c(SCC(=O)c3cc4ccccc4o3)nc2s1	85.9% (active)
O=C(c1ccco1)N1CCN(c2cccc(Cl)c2)CC1	19.9%
CCN(c1ccc2c(c1)OCO2)S(=O)(=O)c1cc(Br)cc2c1N(C(=O)C1CC1)CC2	51.5% (active)
O=C1C=C(NCCNc2c(F)c(F)c(CO)c(F)c2F)CCC1	4.9%
Cc1cccc(NC(=O)CSc2nnc(-c3ccco3)o2)c1	-7.9%
N#CCSc1nc2ccccc2c(=O)n1-c1ccccc1	13.3%
O=C(Nc1ccccc1)c1nnsc1S(=O)(=O)c1ccc(Cl)cc1	19.5%
Cc1cc(C)n(C(=O)c2ccc(C)c(S(=O)(=O)N3CCOCC3)c2)n1	68.7% (active)
CCC(C(=O)N1CCOCC1)n1c(C(=O)OC)cc2occc21 (configuration not stated)	35.4%
C=CCNC(=O)CSc1nc2sc(C)c(C)c2c(=O)[nH]1	14.3%
COc1ccc(/C(O)=C2\C(=O)C(=O)N(Cc3ccco3)C2c2ccc(OC)cc2OC)cc1 (configuration not stated)	3.4%
CCOC(=O)CCCNC(=O)CN1C(=O)NC(CCc2ccccc2)C1=O (configuration not stated)	-2.6%
Cc1ccc(-c2cc(C(=O)N/N=C/C=C/c3ccco3)c3ccccc3n2)cc1C	-4.3%
CC1(C)C/C(=C(/C#N)C(N)=O)CCO1	-16.7%
Cn1c(=O)cc(SCC(=O)N2CCN(C(=O)c3ccco3)CC2)c2ccccc21	-17%
CCOc1cccc(C(=O)Nc2nnc(-c3cccs3)s2)c1	2.2%
C=CCn1c(=S)[nH]c2nc3c(cc2c1=O)COC(C)(C)C3	41.9%
N#Cc1nc(COc2ccc(-c3ccccc3)cc2)oc1NCc1cccnc1	51.7% (active)
CCOC(=O)CSc1nnc(-c2cccc(Br)c2)o1	28.9%
O=C(Nc1ccn(Cc2ccc(F)cc2)n1)c1ccncc1	97.8% (active)
O=C1N=C2SCCN2/C1=C\c1c(Cl)cccc1Cl	11.1%
